Test results from ChEMBL document CHEMBL3988442, “University of Dundee, Small-Polar-MMV Screening Library” (2021).
About 13,000 (27%) of roughly 48,000 compounds showed an effect of 50% or more. The list shows a part of the results.

The molecules below were run on Wolbachia pipientis (assay: Anti-Wolbachia Cell-Based Screen). Conditions: 5 µM.
Assay type: functional
Design: scale not given: in the data most compounds retested in dose-response had high values

Structure (SMILES) | Percent Effect
CN(Cc1nc2c(cnn2C)c(=O)[nH]1)Cc1ccc(F)cc1F | -0.6664%
O=C1N(c2cccc(Cl)c2)Cc2nc(=O)[nH]n21 | -8.298%
Cc1ccc(C(=O)NS(=O)(=O)c2cc(Cl)ccc2Cl)c(=O)[nH]1 | 0.2464%
CCC(=O)N1CCC2(CC1)CN(CCO)Cc1ccccc12.O=C(O)C(F)(F)F | 102.3%
CC(C)CC(CCO)CNC(=O)N1CC(C)(C)C1(C)C (centres undefined) | -21.83%
Nc1nc(CN2CCOC(Cn3cccn3)C2)nc2ccccc12 (centres undefined) | 54.57%
CC(=O)NCC1CCN(Cc2nc(C3CC3)no2)CC1 | 21.76%
COc1cc(C)ccc1OCC(=O)NS(=O)(=O)c1cc(F)ccc1F | 4.965%
CCc1cnc(CCNS(C)(=O)=O)s1 | 96.32%
CC(NCc1ccc(-c2ccc(F)cc2)o1)c1nnc2n1CCC2 (centres undefined) | 11.28%
Cc1nccn1CCC1CCCCN1Cc1ccc2c(c1)OCCO2 (centres undefined) | 18.54%
CCn1cnc(NC(=O)N2CCC(c3ccc(F)cc3)C2)n1 (centres undefined) | -5.373%
CN(C1CCCC1)C(C)(C)C(=O)NCCS(C)(=O)=O | 3.461%
CC(C)NC(=O)[C@H]1CCS(=O)(=O)[C@@H]2CN(c3ncc(F)cn3)C[C@H]12 | -13.53%
O=C(CCC(=O)N1CCc2ccccc2C1)c1cccs1 | 11.35%
CC(C)COC[C@H]1CC[C@H]2[C@H](CCN2C(=O)c2ccncc2F)O1.O=C(O)C(F)(F)F | 108.1%
Cc1ccc(CN2C(=O)CC[C@]23CC[C@@H](NC2CCOC2)CC3)cc1.O=C(O)C(F)(F)F (some centres undefined) | -29.75%
Cc1nnc(CN(C)C2CCN(CCc3cccs3)C2)n1C (centres undefined) | 4.049%
Cc1cc(C(=O)NCCN2CCCCC2)nn1C(C)(C)C | 88.73%
CC(=O)c1cccc(S(=O)(=O)N2CSCC2C(=O)NCC(F)(F)F)c1 (centres undefined) | 8.95%
CC[C@H](C)Nc1ncc(-c2ccn(C3CCN(C(C)=O)CC3)n2)cn1 | 95.97%
CN(Cc1ccccc1CN1CCCC1)C(=O)c1c[nH]c(=O)[nH]1 | 14.99%

Structure (SMILES) | Percent Effect
O=C(O)C(F)(F)F.O=C(O)C(F)(F)F.O=C(O)c1cc2c(nc1-c1ccoc1)CCN(CC1CCOC1)CC2 (centres undefined) | 7.736%
COc1ccc2c(c1)s/c(=N\C(=O)CSCC(=O)Nc1nccs1)n2C | -4.566%
CN1CCN(C(=O)[C@H]2C[C@H]3[C@H](CCN3Cc3cccs3)O2)CC1.O=C(O)C(F)(F)F.O=C(O)C(F)(F)F | 106.2%
O=C(c1n[nH]c(=O)c2ccccc12)N1CCC(O)(CN2CCOCC2)C1 (centres undefined) | 88.42%
COc1ccc2cccc(CC(=O)NCCCc3n[nH]c(C)n3)c2c1 | -4.195%
Cc1cnn(CC(C)NCc2ccc(OCc3ccncc3)cc2)c1 (centres undefined) | 2.463%
Cn1nccc1C(=O)N1CCCC2(CCN(c3ccsc3)C2=O)C1 (centres undefined) | 54.5%
CC1CCN(S(=O)(=O)c2cccn(CC(=O)NC(C)(C)C)c2=O)CC1 | -3.132%
Cc1csc(C2CCCCN2C(=O)COCc2nc(C)no2)n1 (centres undefined) | -7.815%
CC(C)(O)CCc1cccc(C(=O)N2CCC3(CCOCC3)CC2)c1 | -3.198%
CC(=O)N1CCC2(CCN(Cc3cccc(F)c3)CC2)CC1.O=C(O)C(F)(F)F | 4.828%
CN(C)Cc1ccnc(C2CCCN2Cc2ccncc2)n1 (centres undefined) | -6.271%
Cc1cccc(N2CCOCC3(C2)CN(c2ccccc2)C(=O)CO3)n1.O=C(O)C(F)(F)F (centres undefined) | 109.1%
O=C(Nc1ccccc1)c1ccc(NCc2ccccc2CO)nn1 | -18.51%
Cc1ccc(CN2CC[C@H]3OCC[C@@]3(COCC(=O)N(C)C)C2)s1.O=C(O)C(F)(F)F | -46.75%
OC1CCN(c2ccc(CNc3nc4ccccc4o3)cc2F)CC1 | -1.066%
NS(=O)(=O)CCN(CCc1cccc(F)c1)C1CCCC1 | 101.5%
CC(C)n1c2ccccc2c2c1cc(C(=O)O)n2C(=O)N(C)C | 98.97%
CCN(CC1CCCO1)S(=O)(=O)N1CCCCCC1 (centres undefined) | 99.13%
Cc1nc(C)n(Cc2cccc(NC(=O)N(C)CCC(C)O)c2)n1 (centres undefined) | -6.821%
O=C(Nc1ccc(Cl)cc1C(=O)NCCN1CCOCC1)c1ccco1 | 134.1%
Cn1cc(CCC(=O)N2CCN(Cc3ccncc3)CC2)cn1 | -1.736%

Structure (SMILES) | Percent Effect
COCCO[C@H]1CCN(C(=O)c2ccsc2)[C@H]1Cc1ccncc1 | -3.115%
O=C(O)C(F)(F)F.O=C1CC2(CCCCN2CC2CC2)CN1c1ccccc1 (centres undefined) | -2.383%
CCN(CC)CCNC(=O)CCc1c(C)nn(-c2ccc(Cl)cc2)c1C | 108.7%
c1coc(CN2CCc3ncnc(C4CCOC4)c3CC2)c1 (centres undefined) | -7.93%
CSCC[C@@H](CO)Nc1ccc(-c2nc(-c3ccccc3C)no2)cn1 | 8.283%
Cc1nc(CNC(=O)Nc2ccc3c(c2)CCCC(=O)N3)sc1C | 3.802%
COCc1ccccc1C(=O)NCC(O)c1ccccc1F (centres undefined) | -8.064%
Cc1csc(CNC(=O)N(C)Cc2ccc3c(c2)OCCO3)n1 | -8.149%
Cc1nc(C)n(CC2CCCN2CC(=O)Nc2ccnn2C(C)C)n1 (centres undefined) | -5.093%
Cc1cccc(C(=O)N2CCN(c3ccc(-n4cccc4)nn3)CC2)c1 | 0.6328%
CCc1ocnc1C(=O)N1CCN(c2nncc3ccccc23)CC1 | -2.931%
CC(C)OCCSc1nnnn1C1CCOCC1 | -9.456%
O=C(C1COc2ccccc2C1)N(CCO)Cc1ccccc1 (centres undefined) | 3.539%
O=C(c1ccccn1)N1CC(S(=O)(=O)c2ccc(Cl)cc2)C1 | 113.3%
CN(Cc1ccncc1)CC(c1cccs1)N1CCOCC1 (centres undefined) | -0.8027%
CCCNC(=O)CSc1nnc2[nH]c(=O)c3c(n12)CCCC3 | 1.807%
Cc1cc(NC(=O)C(C)Nc2cccc(COCc3ccco3)c2)no1 (centres undefined) | 96.95%
O=C(CCCc1cn[nH]c1)N1C[C@@H](CN2CCOCC2)[C@@H](CO)C1 | 24.78%
c1ccc(NCCn2cc(C3CCCNC3)nn2)cc1 (centres undefined) | -6.163%
COCCN(Cc1cnn(C)c1)c1nc2c(s1)c(C)nn2C | -9.354%
